PubChem BioAssay (NCI)
Compounds without any hit were thinned out: in the full panel of roughly 79,000, 15% have a hit. A number with no mark means an inactive call. Activity calls are given as the source filed them. Cut-off read from the data, not from the text of the source: active = growth inhibition above about 70%; inactive = the rest.

Tests used:
[1] = NCI Yeast Anticancer Drug Screen. Data for the rad50 strain (AID 155);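 note: 0% = growth of vehicle-only cultures of the same strain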; conditions: S. cerevisiae rad50 strain growth inhibition; at 50.0 µM; active compounds read high
Procedure, shortened: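 Growth of the mutant yeast was measured after compound exposure and referenced to vehicle-treated cultures.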

[2] = NCI Yeast Anticancer Drug Screen. Data for the mec2-1 strain (AID 157); conditions: S. cerevisiae mec2-1 strain, at 50.0 µM, active compounds read high
Procedure, shortened: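 Vehicle-treated cultures served as reference for growth inhibition of compound-exposed mec2-1 yeast.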

[3] = NCI Yeast Anticancer Drug Screen. Data for the sgs1 mgt1 strain (AID 161);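 note: 0% = growth of cultures given vehicle only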; conditions: S. cerevisiae sgs1 mgt1 strain, at 50.0 µM, active compounds read high
Procedure, shortened: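 Mutant yeast exposed to compound; growth scored against vehicle-only wells.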

[4] = NCI Yeast Anticancer Drug Screen. Data for the cln2 rad14 strain (AID 165);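 note: 0% = growth equal to vehicle treated cultures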; conditions: S. cerevisiae cln2 rad14 strain, at 50.0 µM, active compounds read high
Procedure, shortened: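 Each compound was tested on cln2 rad14 yeast. Inhibition of growth was calculated against vehicle-exposed controls.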

[5] = NCI Yeast Anticancer Drug Screen. Data for the bub3 strain (AID 167); conditions: S. cerevisiae bub3 mutant strain, at 50.0 µM, active compounds read high
Procedure, shortened: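 Whole-cell yeast assay. The mutant strain was incubated with compounds, and growth inhibition was determined by comparison with vehicle-treated cells.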

[6] = NCI Yeast Anticancer Drug Screen. Data for the mlh1 rad18 strain (AID 175); conditions: S. cerevisiae mlh1 rad18 strain growth inhibition; at 50.0 µM; active compounds read high
Procedure, shortened: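 Vehicle-treated cultures served as the reference for growth inhibition in a yeast strain carrying DNA damage repair alterations exposed to each compound.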

Row | SMILES | growth inhibition [1] [%] | growth inhibition [2] [%] | growth inhibition [3] | growth inhibition [4] | growth inhibition [5] [%] | growth inhibition [6] [%]
1 | CC(=O)NNC(=S)N/C=C/c1c(C)ccc([N+](=O)[O-])c1[N+](=O)[O-] | -24.5 | -35 | -28.4% | -31.9% | -36 | -2.8
2 | CCOC(=O)C(CCC#N)(CCC#N)C(=O)OCC | 39.5 | 9.8 | -2.2% | -21.3% | 12.6 | 38.7
3 | COC(=O)Cc1cc(COC(C)=O)ccc1C | 0.05 | 0 | -0.7% | -57% | -17.2 | -7.8
4 | O=C1C=C(c2ccccc2)C(O)(c2ccccc2)C1 (stereo not drawn) | 15.1 | 6.85 | 6.75% | 5.1% | 11.4 | 6.15
5 | CC(=O)Nc1ccc(C(=O)c2ccc(S(=O)(=O)Nc3ccccc3)cc2)cc1 | 6.5 | -9.15 | 5.55% | 16.9% | 6.05 | -14.4
6 | Nc1ccn(C2CC(N)C(CO)O2)c(=O)n1 (stereo not drawn) | 16.1 | 7.15 | 9.25% | 19.8% | 6.9 | 32.4
7 | CC(=O)Nc1ccc(/C=C2\SC(=S)N(/C=C(\C(C)=O)C(N)=O)C2=O)cc1 | -52 | -7.4 | -37.6% | -0.8% | -5 | -11.2
8 | S=C(Sc1ccc(Cl)cc1)Sc1ccc(Cl)cc1 | 46.5 | 19.9 | 54% | 23.1% | 29.6 | 24.1
9 | NC(=S)N/N=C/c1ccc(OC(=O)COc2ccc(Cl)cc2)cn1 | 5.65 | 7.85 | 31.4% | -1.25% | 4.2 | 9.5
10 | CC(=O)OC(C)c1cccc(C#N)c1 (stereo not drawn) | 7.15 | -25.4 | 6.2% | -8.9% | -2.95 | 22
11 | CC(C)NC(=O)OCc1c(COC(=O)NC(C)C)c(-c2ccc(Cl)cc2)n2c1CCC2 | -29.6 | -23.7 | -26.1% | 9.25% | -6.75 | -24.4
12 | O=S(=O)(O)c1cccnc1 | 12.4 | 6 | 10.7% | -11.6% | -2.25 | 15.8
13 | C=CCc1cc(OC)c(OC)c(OC)c1 | 7.8 | -4.2 | -16.3% | -6.6% | -9.7 | -4
14 | CCOc1ccncc1[N+](=O)[O-] | 5.5 | 13.1 | 3.25% | -7% | 10.1 | 5
15 | COC1(OC)C2(Cl)C(Cl)=C(Cl)C1(Cl)C1COCC12 (stereo not drawn) | -48 | 17.5 | -40.2% | 12.8% | 22.2 | -8.6
16 | CCCCCCCCCCCCSC1=C(Cl)C(=O)C(OC)=C(OC)C1=O | 23.3 | -18.1 | 1.5% | 4.75% | -7.2 | 38
17 | Nc1ncnc(Nc2ccc(C(F)(F)F)cc2)n1 | 44 | 8.35 | 1.35% | 13.2% | 25.6 | 17.9
18 | CC(=O)Nc1ncc(S(=O)(=O)c2ccc([N+](=O)[O-])cc2)s1 | -28.1 | -57.5 | -17.1% | -7.55% | -41.2 | -32.1
19 | CCCCCC/C=C\CCCCCCCCCc1cc(O)cc(OC)c1O | -8.55 | 4.45 | -5.65% | -9.8% | -33.2 | 13.2
20 | CCCC(OC(C)=O)c1ccc2c(c1)OCO2 (stereo not drawn) | 26.4 | 27.5 | 17.3% | -12% | 20.9 | 29.2
21 | CC12CCC3c4ccc(O)cc4CCC3C1CCC2=O (stereo not drawn) | 26.2 | -11.8 | 14.7% | 12.7% | 18.5 | 3.45
22 | CCOC(=O)c1ccc(C(C)(C)C)cc1 | 20.4 | -6.65 | 2.5% | -45.5% | 0.4 | 6.5

Row | SMILES | growth inhibition [1] [%] | growth inhibition [2] [%] | growth inhibition [3] | growth inhibition [4] | growth inhibition [5] [%] | growth inhibition [6] [%]
23 | NCC(O)C(O)C(O)C(O)CO (stereo not drawn) | 13.2 | 6.8 | 15.1% | 23.2% | 18.1 | 0.95
24 | CCOC(=O)c1ccc(NC(=O)Nc2nccs2)cc1 | -2.95 | -10.8 | 29.4% | 11.2% | -12.4 | 6.1
25 | C1CCc2onc(-c3noc4c3CCCCC4)c2CC1 | -9.45 | -15.8 | -19.1% | -1.1% | -21.4 | 2.8
26 | Cc1cc(CO)c(O)c(CO)c1 | 8.15 | -10.4 | 0.1% | -5.05% | -10.5 | 0.85
27 | O=[N+]([O-])c1ccc(-c2nc(N(CCO)CCO)c3ccccc3n2)o1 | 41.8 | 69.8 | 88.8% (active) | 72.5% (active) | 25.1 | 66.8
28 | O=S(=O)(OCCOS(=O)(=O)c1ccccc1)c1ccccc1 | 31.9 | 1.45 | -0.9% | -27.9% | -9.1 | 50.7
29 | COc1ccc(Br)c2c1C(=O)CC2 | 43.6 | 23.4 | 29.4% | 28.4% | 5.45 | 32.9
30 | CC(C)(C)NCCC(O)c1cc(C(F)(F)F)nc2c(C(F)(F)F)cccc12 (stereo not drawn) | -4.3 | -36.1 | -22.4% | 21.1% | -11.9 | 0.15
31 | C/C(=N\O)c1ccccn1 | -7.6 | -16.4 | -17.9% | 1.15% | -8.85 | 1.45
32 | C=CC1=NC(C)(C)CC(C)O1 (stereo not drawn) | 8 | -15.2 | 9.75% | 25.4% | 11.5 | 9.75
33 | COC(=O)C1=C(C)C(=O)CC1 | 16.7 | -1.5 | 11.8% | -11.9% | 13.9 | 14.2
34 | CCOC(=O)CSCCC#N | 2.85 | 2.35 | -5.05% | -7.9% | 1.75 | 0.65
35 | CCCCCCCCNC(=O)C(C)C | -13.9 | 30.1 | -2.15% | -42.1% | -18.6 | -11.9
36 | O=CNCCc1ccccc1 | 7.25 | -9.05 | 6.85% | 5% | 6.3 | 2.35
37 | CCCNS(=O)(=O)c1ccc(Cl)cc1 | 20.1 | -2.9 | -0.45% | 1.55% | -4.75 | -3.7
38 | COc1cccc(N=CNc2cccc(OC)c2)c1 | -36.2 | -34.7 | -17.4% | 8.55% | -11.8 | -27.9
39 | O=S(Cc1ccccc1)/C(=C/NC(=S)Nc1cc(Cl)ccc1Cl)c1ccccc1 (stereo not drawn) | 3.6 | 7.05 | 14.4% | 5.6% | 5.35 | 7.1
40 | O=C(NCc1ccccc1)c1cccc([N+](=O)[O-])c1 | 5.05 | 18.1 | 19.9% | -47% | 22.9 | 15.6
41 | Nc1nnc2cc(F)ccc2n1 | -18 | -9.75 | -5.9% | 21.8% | 11.7 | -12.2
42 | Nc1c(Br)cc(O)c2c1C(=O)c1ccccc1C2=O | -11.6 | -3.5 | 8.55% | 7% | 26.9 | 10.5
43 | CC1(C)OC(=O)CC1=O | 4.6 | -2.45 | 0.55% | 3.65% | 1.8 | -3.2
